Measured values: PubChem BioAssay (NCI)
Where “and” joins values, the source holds several entries; their conditions need not be identical. Identical values can stand only once. This is part of a sample that, as a whole, favours compounds with a hit. Of some 83,000 tested, about 20% had one in any assay.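 Percent growth is the endpoint: 0 to 100 indicates growth inhibition (40 means 60% inhibition), 0 means no net growth, and negative values indicate cell death.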 Unmarked numbers belong to inactive results. Calls of active or inactive are those of the source. How the source made its calls: active means growth percent below 10; inactive means the rest.

Tested on: HL-60(TB) leukemia
Test: NCI-60 one-dose screen, 48 h (100 = growth as untreated, 0 = no growth, -100 = all killed)
Conditions: 10 µM unless noted

Row | SMILES | growth
1 | COc1ccc(-c2cnnn2-c2nonc2-n2cccc2)cc1OC | 11%
2 | Cn1c(/C=C(\C#N)c2ccccc2)nc2c(N3CCOCC3)nc(Cl)nc21 | -33% (active)
3 | COc1ccc(C2NC(=O)C(C#N)c3c2sc2c(F)cccc32)cc1 (stereo not drawn) | 10.5%
4 | COc1ccc(-n2nnc(C(=O)NCCc3c[nH]c4ccc(F)cc34)c2C)cc1 | 86.9%
5 | N#CC1=C(N)Oc2c(ccc3ccccc23)C1c1ccc([N+](=O)[O-])cc1 (stereo not drawn) | 69.9%
6 | CN(C)CCCn1c(=O)c2cc([N+](=O)[O-])ccc2c2cnc3[nH]ccc3c21 | 90.4%
7 | N#CC1C=CN(CC(N)=O)c2ccc3cccnc3c21 (stereo not drawn) | 92.7%
8 | COc1ccc(-c2cc(-c3cc(OC)ccc3OC)[nH]c(=O)c2C#N)cc1 | 18.1%
9 | Cc1cccc(Cl)c1NC(=O)c1ccc2nc(NC(=O)NCCN(C)C)sc2c1 | 115%
10 | COc1ccc(CN2c3ccccc3Sc3ccccc32)cc1O | 21.1%
11 | Cc1ccncc1NC=O | 105%
12 | Cc1ccc(N2CCN(C(=S)c3cccs3)CC2)cc1 | 93.3%
13 | O=C(CO)C(O)C(O)C(O)C(O)CO (stereo not drawn) | 101% and 102%
14 | CCOC(=O)c1cc(C(=O)c2cc(OC)c(OC)c(OC)c2)n2ncccc12 | -32.5% (active)
15 | O=C1NC(=O)C(CC(=O)n2c(-c3ccccc3)nc3ccccc32)C(=O)N1 | 106%
16 | c1ccc2c(c1)oc1c3c(ccc12)NCCC3 | 91.8%
17 | Cc1sc(N=Nc2ccc(N(C)C)cc2)[n+]([O-])c1C | 92.7%
18 | COc1cc2oc(-c3cccc(NC(=O)c4ccccc4)c3)cc(=O)c2c(OC)c1OC | 60.5%
19 | Cn1cc(-c2csc(-c3c[nH]c4ccc(Br)cc34)n2)c2cnccc21 | -56.6% (active)

Row | SMILES | growth
20 | O=C1C(SCCO)=C(SCCO)C(=O)N1c1ccc(-c2ccccc2)cc1 | -44.2% (active)
21 | COc1cc(NC(=O)CCSc2nc3ccccc3c(=O)n2CCc2ccccn2)cc(OC)c1OC | 99.1%
22 | Cn1c(-c2ccc(Br)cc2)c(O)c(=O)c2c(F)cccc21 | 122%
23 | Cc1ccc(NC(=O)Nc2ccc(-c3cccnc3)cc2N2CCC(CO)CC2)cc1 | 13.9%
24 | CCc1ccccc1-n1c(-c2ccc(Cl)cc2)cc(-c2ccc(OC)cc2)c(C#N)c1=O | 68.8%
25 | CC1=C(C(=O)OCC2CCN(C(=O)OC(C)(C)C)CC2)[C@@H](c2cccc(C#N)c2)C2=C(CC(C)(C)CC2=O)N1 | 16.8%
26 | COc1ccccc1/C=N\N=C(N/N=C/c1ccccc1OC)N/N=C/c1ccccc1OC | 31.3% and 41.7%
27 | CCOC(C)(c1ccc(Cl)cc1)C1CCNCC1 (stereo not drawn) | 86.1%
28 | NS(=O)(=O)c1ccc(-n2nc(-c3ccc(Br)cc3)ccc2=O)cc1 | 88.5% [100 µM]
29 | C=CCn1c(SCC(=O)Nc2ccc(C(=O)/C=C/c3cc(OC)c(OC)c(OC)c3)cc2)nnc1-c1cc(-c2ccc(S(C)(=O)=O)cc2)nc2ccccc12 | 69.8%
30 | COc1cccc(C2CC(c3cc(OC)c(OC)c(OC)c3)=NN2)c1 (stereo not drawn) | 55.1%
31 | O=Cc1ccccc1C(=O)O | 111%
32 | O=C1NCc2ccc3c(-c4cccc(Cl)c4)c[nH]c3c21 | -4.05% (active)
33 | Oc1ccc(/C=N/N=C2c3ccccc3-c3ccccc32)c(O)c1 | 71.7%
34 | COC(=O)[C@H](Cc1ccccc1)NC(=O)[C@@H](OC)[C@@H]1Cc2cc3cc(OC4CC(OC5CC(O)C(O)C(C)O5)C(O)C(C)O4)c(C)c(O)c3c(O)c2C(=O)[C@H]1OC1CC(OC2CC(OC3CC(C)(O)C(O)C(C)O3)C(O)C(C)O2)C(O)C(C)O1 (stereo partly drawn) | -9.07% (active)
35 | CN(O)c1nc(N(C)O)nc(N2CCOCC2)n1 | 21.5%
36 | COc1ccc([C@H]2[C@@H](F)C(=O)N2c2cc(OC)c(OC)c(OC)c2)cc1F | -14.7% (active)
37 | OC(c1ccccc1)C(NC(Cc1ccccc1)c1ccccc1)c1ccccc1 (stereo not drawn) | 112%
38 | CN1CCN(Cc2ccc(NC(=O)c3[nH]ncc3Nc3ncnc4[nH]ccc34)cc2)CC1 | -31.4% (active)
